Experimental data: PubChem BioAssay (EPA / NIEHS)
Results filed as inconclusive are left out. Calls of active or inactive are those of the source. How the source made its calls, unless noted: active means hit-call score of the fitted dose curve at least 0.9, where 1 is the maximum; inconclusive means response in the unintended direction; inactive means score below 0.9.

Read-out: not listed separately
Test: BSK_4H_Eotaxin3: BioMAP Diversity Plus: 4H Assay for Eotaxin 3 Biomarker Activity (AID 2283000; active means hit-call score of the fitted dose curve at least 0.9, where 1 is the maximum; inactive means score below 0.9;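 on outcome: CCL26 protein level quantified by ELISA in parallel with SRB cytotoxicity check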)
Details: primary human endothelial cells (HUVEC); actives raise or lower the signal
In short: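 Readout is Eotaxin-3 (CCL26) level by ELISA in primary human umbilical vein endothelial cells harvested 24 h after chemical exposure; activity fitted in both directions against DMSO control.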

Structure (SMILES)	AC50	outcome
O=C1C(Cl)=C(Cl)C(=O)C(Cl)=C1Cl	15 µM (active)	–
N#CCCCCC#N	–	inactive
CC(C)(c1cc(Cl)c(O)c(Cl)c1)c1cc(Cl)c(O)c(Cl)c1	32.1 µM (active)	–
COCC(=O)N(c1c(C)cccc1C)N1CCOC1=O	–	inactive
CC(C)CCCCCCCOP(=O)(Oc1ccccc1)Oc1ccccc1	20 µM (active)	–
C=CCN(CC=C)C(=O)C(Cl)Cl	–	inactive
c1ccc(Nc2ccc3ccccc3c2)cc1	–	inactive
Cc1ccc(OP(=O)(Oc2ccc(C)cc2)Oc2ccc(C)cc2)cc1 (tested in a mixture with another compound)	–	inactive
O=S(=O)(c1ccccc1)c1ccccc1	–	inactive
CC(=O)/C=C/c1ccccc1	–	inactive

Target: human Peroxisome Proliferator-activated Receptor alpha (PPARa), PPARA (gene 5465) (UniProt Q07869)
Sequence (Q07869 whole entry, looked up): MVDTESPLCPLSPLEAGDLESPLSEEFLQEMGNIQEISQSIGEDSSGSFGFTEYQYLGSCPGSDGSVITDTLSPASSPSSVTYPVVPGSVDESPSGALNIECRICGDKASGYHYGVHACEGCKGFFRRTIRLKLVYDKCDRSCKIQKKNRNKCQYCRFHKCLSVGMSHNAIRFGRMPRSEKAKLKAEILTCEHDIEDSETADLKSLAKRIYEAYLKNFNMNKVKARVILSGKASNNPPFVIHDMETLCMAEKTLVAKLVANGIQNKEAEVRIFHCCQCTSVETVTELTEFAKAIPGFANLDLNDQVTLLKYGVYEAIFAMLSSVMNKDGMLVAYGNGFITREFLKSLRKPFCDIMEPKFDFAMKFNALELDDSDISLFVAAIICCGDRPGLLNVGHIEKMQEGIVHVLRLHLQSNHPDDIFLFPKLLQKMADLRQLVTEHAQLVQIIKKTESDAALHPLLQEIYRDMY
Test: ATG_PPARa_TRANS: Attagene TRANS-FACTORIAL HepG2 Assay for human Peroxisome Proliferator-activated Receptor alpha (PPARa) (AID 2283001);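 on AC50: potency for gain of reporter signal over DMSO so agonist or activator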
Details: not given
In short: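 Reporter transcripts quantified by RT-PCR plus capillary electrophoresis after 24 h treatment, fitted upward relative to DMSO. Cells: human HepG2 transiently carrying multiple GAL4-UAS reporter units driven by NR-Gal4 chimeras.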

Structure (SMILES)	outcome	AC50
O=C1C(Cl)=C(Cl)C(=O)C(Cl)=C1Cl	inactive	–
CC(C)c1ccc(O)cc1	inactive	–
C[N+](C)(C)CC(=O)[O-]	inactive	–
[N-]=[N+]=CC(=O)OC[C@H](N)C(=O)O	inactive	–
CCC1CCC(=O)O1 (stereo not drawn)	inactive	–
C=COCCCl	inactive	–
CC[N+](=O)[O-]	inactive	–
CC(Cc1ccc(C(C)(C)C)cc1)CN1C[C@@H](C)O[C@@H](C)C1 (stereo partly drawn)	inactive	–
CCOC(=O)N(C)N=O	inactive	–
CC(C)(O)C#N	inactive	–
CC(C)C#N	inactive	–
S=c1[nH]c2ccccc2[nH]1	inactive	–
CCCCCc1cc(O)cc(O)c1	inactive	–
c1ccc(Nc2ccc3ccccc3c2)cc1	inactive	–
ClC1=C(Cl)[C@]2(Cl)[C@@H]3[C@@H](Cl)[C@H](Cl)C[C@@H]3[C@@]1(Cl)C2(Cl)Cl	inactive	–
CC(=O)/C=C/c1ccccc1	–	38.8 µM (active)
N#Cc1cccc(C#N)c1	inactive	–
O=C1Nc2ccc(Cl)cc2C(c2ccccc2)=NC1O (stereo not drawn)	inactive	–

Target: human Peroxisome Proliferator-activated Receptor delta (PPARd), PPARD (gene 5467) (UniProt Q03181)
Sequence (Q03181 whole entry, looked up): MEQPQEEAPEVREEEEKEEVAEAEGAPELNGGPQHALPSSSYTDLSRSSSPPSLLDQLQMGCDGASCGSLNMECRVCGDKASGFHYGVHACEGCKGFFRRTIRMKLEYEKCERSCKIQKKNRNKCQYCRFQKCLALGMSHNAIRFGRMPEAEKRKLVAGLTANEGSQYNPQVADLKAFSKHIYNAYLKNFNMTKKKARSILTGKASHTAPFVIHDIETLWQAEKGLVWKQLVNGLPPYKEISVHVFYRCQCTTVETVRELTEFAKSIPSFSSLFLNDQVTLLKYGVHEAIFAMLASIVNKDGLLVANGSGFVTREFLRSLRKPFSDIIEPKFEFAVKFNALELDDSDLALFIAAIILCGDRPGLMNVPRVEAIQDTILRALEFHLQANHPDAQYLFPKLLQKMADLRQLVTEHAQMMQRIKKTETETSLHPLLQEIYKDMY
Test: ATG_PPARd_TRANS: Attagene TRANS-FACTORIAL HepG2 Assay for human Peroxisome Proliferator-activated Receptor delta (PPARd) (AID 2283002)
Details: not given
In short: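 Read-out is induced reporter mRNA, quantified by RT-PCR with fluorescent labelling and capillary electrophoresis after 24 h dosing. Cells are HepG2 transiently carrying multiple GAL4-UAS reporter units driven by exogenous NR-GAL4 chimeras; DMSO serves as baseline.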

Structure (SMILES)	outcome
O=C1C(Cl)=C(Cl)C(=O)C(Cl)=C1Cl	inactive
CC(C)c1ccc(O)cc1	inactive
C[N+](C)(C)CC(=O)[O-]	inactive
CC(C)(c1cc(Cl)c(O)c(Cl)c1)c1cc(Cl)c(O)c(Cl)c1	inactive
O=C(NCNC(=O)NC1C(=O)NC(=O)N1CO)NC1C(=O)NC(=O)N1CO (stereo not drawn)	inactive
[N-]=[N+]=CC(=O)OC[C@H](N)C(=O)O	inactive
COCC(=O)N(c1c(C)cccc1C)N1CCOC1=O	inactive
CC(C)CCCCCCCOP(=O)(Oc1ccccc1)Oc1ccccc1	inactive
CCC1CCC(=O)O1 (stereo not drawn)	inactive
C=CCN(CC=C)C(=O)C(Cl)Cl	inactive
CC[N+](=O)[O-]	inactive
CCOC(=O)N(C)N=O	inactive
O=CNC(N1CCN(C(NC=O)C(Cl)(Cl)Cl)CC1)C(Cl)(Cl)Cl (stereo not drawn)	inactive
CCC[N+](=O)[O-]	inactive
CC(C)C#N	inactive
CCCCCc1cc(O)cc(O)c1	inactive
c1ccc(Nc2ccc3ccccc3c2)cc1	inactive
CSc1nc(N=[N+]=[N-])nc(NC(C)C)n1	inactive
CC=Cc1ccc2c(c1)OCO2	inactive
CC(=O)/C=C/c1ccccc1	inactive
c1ccc(P(c2ccccc2)c2ccccc2)cc1	inactive
CCOC(=O)COc1ccc(Cl)cc1Cl	inactive
CCN(CC)C(=S)S	inactive
O=C1Nc2ccc(Cl)cc2C(c2ccccc2)=NC1O (stereo not drawn)	inactive
N#CC(c1ccccc1)c1ccccc1	inactive
